Compounds without any hit were thinned out: in the full panel of roughly 83,000, 20% have a hit.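 The endpoint reported here, percent growth, reads 100 for growth as untreated, 0 for no net growth and -100 for all cells dead.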 Unmarked numbers belong to inactive results. Active and inactive are the calls of the source. Rule for the calls: active = growth percent below 10; inactive = the rest.
Tested on: KM12 colon
Assay: NCI-60 one-dose screen, 48 h (100 = growth as untreated, 0 = no growth, -100 = all killed)
Conditions: 10 µM unless noted

Compound | growth
O=[N+]([O-])c1cc([N+](=O)[O-])c(C(F)(F)F)cc1NN=C(c1ccc(O)cc1)c1ccc(O)cc1 | 84%
O=C(COc1cccc(/C=C2\Oc3ccccc3C2=O)c1)c1ccc([N+](=O)[O-])cc1 | 110%
COc1cc(NCc2cn(-c3ccc(C(=O)O)cc3)nc2-c2ccc(C(=O)O)cc2)cc(OC)c1OC | 100%
COc1ncc(-c2ccc3nccc(C#CCCCCC(=O)NO)c3c2)cc1NS(=O)(=O)c1ccc(F)cc1F | 9.84% (active)
O=C(O)CSCc1nnc2n(Cc3ccccc3)c(=O)c3c4c(sc3n12)CCCC4 | 109%
C[C@]12CCc3nc(Nc4ccccc4)sc3C1=CC[C@@H]1[C@@H]2CC[C@]2(C)/C(=N/NC(N)=S)CC[C@@H]12 | 33.5%
C=C(C)C1CCC2(C(=O)O)CCC3(C)C(CCC4C5(C)CCC(OC(=O)NCc6ccccc6)C(C)(C)C5CCC43C)C12 (stereo not drawn) | 28.1%
CC(C)=CCC[C@](C)(O)[C@H]1CC[C@]2(C)[C@@H]1CC[C@@H]1[C@@]3(C)CC/C(=N/O)C(C)(C)[C@@H]3CC[C@]12C | 15.8% [100 µM]
N#CC1C(=O)NC(c2ccccc2[N+](=O)[O-])c2sc3c(F)cccc3c21 (stereo not drawn) | 91.4%
Brc1ccc(-c2nnc3c4[nH]ccc4ncn23)cc1 | 73.4%
CCCCCCCCCCCCNC(=S)N/N=C/c1ccccc1O | 68.8%
CC1(C)CC[C@]2(C(=O)O)CC[C@]3(C)[C@H](CC[C@@H]4[C@@]5(C)CCC(=O)C(C)(C)[C@@H]5CC[C@]43C)[C@H]2[C@H]1OC(=O)C(F)(F)F | -75.7% [100 µM] (active)
C#CCNC(=O)CC[C@@H](C)[C@H]1CC[C@H]2[C@@H]3CC[C@@H]4CC(=O)CC[C@]4(C)[C@H]3CC[C@]12C | -26.6% [100 µM] (active)
C=C(C)[C@@H]1CC[C@]2(C)[C@H](CC[C@@H]3[C@@H]([C@@](C)(O)CCC=C(C)C)CC[C@]32C)[C@@]1(C)CCC(=O)O | -55.2% [100 µM] (active)
CCOC(=O)COc1ccc2c(c1)O/C(=C\c1ccc(O)cc1)C2=O | 110%
O=c1c2c3c(sc2n2cnnc2n1Cc1ccccc1)CCCC3 | 113%
CC(C)CSc1ncnc2nc[nH]c12 | 106%
O=C(Oc1ccc(Cl)cc1[N+](=O)[O-])Oc1ccc(Cl)cc1[N+](=O)[O-] | 106%
CCOC(=O)c1nn(C2CCCCO2)c2ccc(NC(=O)CSc3nc4ccccc4c(=O)[nH]3)cc12 (stereo not drawn) | 102%

Compound | growth
COc1ncc(-c2ccc3nccc(C#CCCCCC(=O)O)c3c2)cc1NS(=O)(=O)c1ccc(F)cc1F | 41.6%
CCN(CC)CCS(=O)(=O)CCNc1ccnc2cc(Cl)ccc12 | -24.5% (active)
Cc1cc(N2CCCCCC2)nc(N2CCN(CC(=O)Nc3ccc4c(ccn4Cc4ccccc4)c3)CC2)n1 | 35%
COc1cc(-c2cc(-c3ccc(Nc4ncnc5cc(Cl)ccc45)cc3)nc(N3CCCCC3)n2)cc(OC)c1OC | 97.8%
O=C(Nc1cccc2cccnc12)c1cc(C(=O)c2ccc(Cl)cc2)n2ccc(-c3ccncc3)cc12 | 108%
O=C1/C(=C/c2cccc(OCc3ccccc3)c2)Oc2cc(OCCN3CCCCC3)ccc21 | 67.9%
COc1cc2c(c(OC)c1OC)-c1ccc(NNC(N)=S)c(=O)cc1[C@@H](NC(C)=O)CC2 | -35.6% (active)
CCOC(=O)c1nn(C2CCCCO2)c2ccc(NC(=O)CN3CCOCC3)cc12 (stereo not drawn) | 105%
O=S(=O)(NCc1ccccc1)c1ncnc2nc[nH]c12 | 101%
COc1ccccc1S(=O)Nc1ccccc1 (stereo not drawn) | 106%
CC(=O)n1cc(C=O)c2ccccc21 | 94%
CC(C)=CCC[C@](C)(O)[C@H]1CC[C@]2(C)[C@@H]1CC[C@@H]1[C@@]3(C)CC[C@H](OC(=O)CCC(=O)O)C(C)(C)[C@@H]3CC[C@]12C | -19% [100 µM] (active)
COc1ccc(C2NC(=O)C(C#N)c3c2sc2c(F)cccc32)cc1 (stereo not drawn) | 41%
Cc1ccc(NC(=O)N[C@@H](Cc2cc(F)cc(F)c2)C(=O)N[C@@H]2C(=O)N3CCC[C@H]3C(=O)N3CCCC[C@H]3C(=O)N[C@@H](C)C(=O)N3C[C@H](C)C[C@H]3C(=O)O[C@H]2C)cc1 | 37.8%
O=C1Nc2ccccc2/C1=C/C(=O)c1ccc(N2CCOCC2)cc1 | 105%
COc1ccc2nc3c(cc2c1)C(=O)CC(C(F)(F)F)C3 (stereo not drawn) | 11.6%
CNC(=O)c1cc(Oc2ccc3nc(NC(=O)c4ccc5ncccc5c4)sc3c2)ccn1 | 101%
N#Cc1c(Cl)nc(SCC2CO2)nc1-c1ccccc1 (stereo not drawn) | 110%
CCCCCCCCCN(CCCCCCCCC)C(C)C(=O)c1ccc2cc(Br)c3ccccc3c2c1 (stereo not drawn) | 81.4%
